# Results taken from ChEMBL document CHEMBL3988442, “University of Dundee, Small-Polar-MMV Screening Library” (2021).
# In all, about 38,000 compounds went through this assay and about 1,200 (3.2%) showed an effect of 50% or more. The median lay at about -58%. Many of the other results were omitted from the sample, so strong results are more common in it than they were.
# Test system: Plasmodium falciparum
# Test: Calibr Malaria Delayed Death Assay SOP
# Type: functional, organism-based
# Set-up: scale not given: in the data most compounds retested in dose-response had high values
# Settings: concentration 4.99e-06 (unit not given; other assays of the set use mol/L)
row,SMILES,Percent Effect
1,Cc1ccc(N2CCC3(CCN(Cc4ccccn4)CC3)CC2)nn1,-24.83%
2,Cc1ccc(CN2CCN(CC(=O)Nc3ccc4nsnc4c3)CC2)o1,-102.5%
3,CCOC(=O)N1CCC2(CCCN(C3CCOCC3)C2=O)C1 (centres undefined),-44.33%
4,O=C(O)C(F)(F)F.c1cnc(N2CCC3(CN(CC4CCOC4)C3)C2)nc1 (centres undefined),-18.8%
5,Cc1cc(N2CCC(c3ncc[nH]3)CC2)c2ccccc2n1,61.5%
6,O=C(O)C(F)(F)F.O=C(O)C(F)(F)F.c1cc(CN2CC[C@H]3CO[C@H](CN4CCOCC4)[C@H]3C2)cs1,-2.124%
7,CCN1CC(c2ccccc2)CC2(CCN(Cc3ncc[nH]3)CC2)C1 (centres undefined),87.85%
8,Cc1noc(C)c1CN1C[C@@H]2CCCO[C@@H]2[C@H](Nc2ccccn2)C1.O=C(O)C(F)(F)F.O=C(O)C(F)(F)F,-37.64%
9,CC(C)[C@@H]1CN(C(=O)CN(C)Cc2ccccc2)C[C@H]1C(=O)O,-22.97%
10,Cc1nc(NCc2coc(-c3ccccc3)n2)cc(C2CCNCC2)n1,-7.041%
11,Cc1cccc(N2CC[C@H]3[C@H](CO[C@@H]3CN(C)Cc3ccco3)C2)n1.O=C(O)C(F)(F)F.O=C(O)C(F)(F)F,3.761%
12,Cc1nc2c(c(NCc3cc4ccccc4s3)n1)CCNCC2,89.06%
13,COc1ccc(OC)c(C(C)NS(=O)(=O)c2cn(C)nc2C)c1 (centres undefined),-72.91%
14,Cc1cc(C(=O)N2CCCC2c2nnc3n2CCCCC3)on1 (centres undefined),-57.59%
15,O=C(c1csnn1)N1CCCC(n2cncn2)C1 (centres undefined),-97.91%
16,CNC1CCN(C2CCN(c3ccc(-c4ccco4)cc3)CC2)CC1,85.81%
17,CC(=O)c1ccc(-n2c(C)cn(CCS(C)(=O)=O)c2=O)cc1,3.074%
18,COCCN1C[C@H]2[C@@H](C1)N(Cc1cnn(C)c1)CC[C@H]2OC.O=C(O)C(F)(F)F.O=C(O)C(F)(F)F,-59.33%
19,CN(C)S(=O)(=O)N1CCOCC1CC(=O)NCCOc1ccccc1 (centres undefined),-2.235%
20,Cc1ccc(C)c(-n2ncc(C(=O)NCC3COC(C)(C)O3)c2N)c1 (centres undefined),-97.45%
21,CNC(=O)CS(=O)(=O)C1CCN(S(=O)(=O)c2ccccc2Cl)CC1,-120%
22,Cn1ccnc1-c1cn(CCCc2nnc(N)s2)nn1,-41.76%
23,CCC(NCc1ccccn1)c1ccccc1OCC(=O)NC (centres undefined),-34.3%
24,CC(C)OCc1nn(C)c2c1CCN(CC1CC1)C2.O=C(O)C(F)(F)F,-24.03%

row,SMILES,Percent Effect
1,O=S1(=O)[C@@H](c2ccccc2)[C@H](CO)CN1c1ccccc1,-141.9%
2,O=C(NCCC(O)c1ccoc1)Nc1cccs1 (centres undefined),-113.5%
3,CC(NCC1CCN(CCO)CC1)c1cccnc1 (centres undefined),-40.75%
4,CC(C)[C@@H]1CN(Cc2ccccn2)C[C@H]1NS(=O)(=O)N(C)C,-49.07%
5,CN(Cc1cncnc1)[C@@H]1CN(Cc2ccco2)C[C@@H]2CCCO[C@@H]21.O=C(O)C(F)(F)F.O=C(O)C(F)(F)F,-10.65%
6,COCCCNC(=O)N1CCC(CNC(=O)c2cnn(C)c2)CC1,-42.86%
7,COc1ccccc1CN1C[C@@H]2COC[C@]2(COCc2ccncc2)C1.O=C(O)C(F)(F)F.O=C(O)C(F)(F)F,53.03%
8,Cc1ccc(CN(CCN(C)C)C(=O)Cc2cn3ccccc3n2)o1,-71.99%
9,c1cc(N2CCSCC2)ccc1CNc1cncc2nnnn12,-124.6%
10,Cc1c(C(C)N)cnn1-c1ccccn1 (centres undefined),-122.1%
11,COCC1COCCC12CCN(Cc1cccs1)CC2.O=C(O)C(F)(F)F (centres undefined),-9.919%
12,CCN(CC)Cc1ccc(C(=O)NC2CCc3cc(F)ccc32)o1 (centres undefined),13.89%
13,Cc1cccc(-n2cc(CNc3ncnc4c3CCNCC4)cn2)c1,12.81%
14,O=C(NCC(O)COc1ccc(C(F)(F)F)cc1)Nc1nncs1 (centres undefined),-99.86%
15,Cc1nc2oc(C(=O)N3CCOCC3)c(N)c2c2c1CCCC2,-269.1%
16,CC[C@@H](C)[C@@H](N)C(=O)Nc1cccc(-c2cnc(NCCO)nc2)c1,-39.72%
17,OCC1CCCN(Cc2c(C3CCCC3)[nH]c3ncccc23)C1 (centres undefined),11.34%
18,Cc1cc2[nH]c(=O)oc2cc1S(=O)(=O)N1CCC(N2CCCC2=O)CC1,-16.02%
19,CCOc1cc(C(=O)NS(=O)(=O)c2cccc(C#N)c2)ccc1OC,-127.1%
20,COc1cc(C2CC(=O)Nc3c2c(=O)[nH]n3C2CCCCC2)ccc1O (centres undefined),-62.17%
21,Cc1nnc(N2CC[C@@H](OCC3CC3)[C@@H](Cc3ccccc3)C2)s1.O=C(O)C(F)(F)F,84.3%
22,O=C(c1ccnnc1)N1CCc2onc(Cn3cccn3)c2C1,-67.89%
23,Fc1cnc(N2CCCC3(CCN(Cc4ccco4)C3)C2)nc1.O=C(O)C(F)(F)F.O=C(O)C(F)(F)F (centres undefined),77%
24,Fc1ccc(-n2cccn2)c(CN2CCCCC2CCn2ccnc2)c1 (centres undefined),3.883%

row,SMILES,Percent Effect
1,Cc1nn(CCCNC(=O)C2CCN(S(C)(=O)=O)CC2)cc1Cl,-83.52%
2,CC(C)(C)CNCC1(O)CCCN(Cc2ccccc2F)C1=O (centres undefined),83.8%
3,COc1ccc(OCCN(C)c2cc(C)nc(N)n2)cc1,62.66%
4,FC(F)(F)c1cccc(OC2CCN(Cc3ncc[nH]3)CC2)c1,-24.7%
5,COc1ccc(CN2CC[C@H](c3nnc(-c4ccco4)o3)C2)cc1,-19.38%
6,COc1cccc(CN2CCCC(Nc3cccc(F)c3)C2)c1O (centres undefined),66.55%
7,O=C(O)C(F)(F)F.O=C(O)C(F)(F)F.c1cnc(NC[C@H]2OC[C@@H]3CCN(Cc4ccsc4)C[C@@H]32)nc1,-30.65%
8,Clc1cc(NCc2nccs2)nc2[nH]ccc12,-79.81%
9,Cn1cc(CN2CCC3(CC2)CN(c2cccnc2)C(=O)CO3)cn1,-97.96%
10,Cc1nc(C)c(C)c(N2CCC(O)(c3ccc(F)cc3)CC2)n1,-9.23%
11,O=C(CN1CC(c2ccccc2)CC1=O)N1CCN(c2nccs2)CC1 (centres undefined),-33.46%
12,CN1Cc2c(C(=O)NC3CCCCC3)ncn2-c2ccccc2S1(=O)=O.O=C(O)C(F)(F)F,-186.4%
13,O=C(CNc1cc(-n2cnnn2)ccc1F)Nc1ccccc1Cl,-49.6%
14,Cc1nn(Cn2ccc(C(=O)N3CCCC(C)C3)n2)c(C)c1Cl (centres undefined),-15.8%
15,CN(CC1CCN(CCO)CC1)CC(O)c1ccc(F)cc1 (centres undefined),68.91%
16,CCOc1ccc(CNC(=O)N2CCCC(CO)C2)cc1F (centres undefined),-13.27%
17,O=C(C1CCC1)N1CCC(=O)N(C2CC2)Cc2cc(F)ccc21,-6.345%
18,CS(=O)(=O)NC[C@H]1Cn2c(-c3ccccc3)cnc2CO1,-22.21%
19,Cc1ccccc1C1(CN)CCCCC1,91.14%
20,CN(Cc1noc(C2CC2)n1)C1CCN(CCc2cccs2)C1 (centres undefined),-58.32%
21,Clc1cc(Cl)cc(CN2CCC(NCc3ncc[nH]3)CC2)c1,83.8%
22,CN1CC(=O)N(c2ccccc2)CC12CCN(CCO)C2.O=C(O)C(F)(F)F.O=C(O)C(F)(F)F (centres undefined),-19.33%
23,Cc1nc2c(c(NCC(O)c3ccccc3Cl)n1)CCNCC2 (centres undefined),26.14%
24,Cc1nc(C)c2c(n1)CCN(Cc1ccco1)CC2,-20.07%

row,SMILES,Percent Effect
1,Cc1nonc1C1CCCN1Cc1ccc(C(=O)Nc2nccs2)cc1 (centres undefined),-15.94%
2,Cc1cccc2c(CCNC(=O)NCC[S+](C)[O-])c[nH]c12 (centres undefined),-101.3%
3,O=C(NCc1ccco1)[C@@H]1CCO[C@@H]2CCN(c3ncccn3)C[C@H]21.O=C(O)C(F)(F)F,-31.43%
4,Cc1nc(NC(=O)C(C)n2ncc(Br)c2C)sc1C (centres undefined),-53.19%
5,Cc1cccc(OC2CCN(S(=O)(=O)Cc3cccc(F)c3)CC2)n1,-131.9%
6,CSc1ccc(-c2nc(CN3CCC(C(N)=O)CC3)c(C)o2)cc1,-89.92%
7,CC(C)n1cnnc1CN(C)C(=O)C1CCCN(C2CCN(C)CC2)C1 (centres undefined),-93.39%
8,COCCN1CC[C@@H]2CN(Cc3cccnc3OC)C[C@@H]2C1.O=C(O)C(F)(F)F.O=C(O)C(F)(F)F,-74.35%
9,COc1ccc(Cl)cc1CN(C)C(=O)CN1C(=O)OC[C@@H]1C(C)C,-43.68%
10,Cc1nn(C)c(N2CCOCC2)c1CNCC1CCS(=O)(=O)C1 (centres undefined),-69.07%
11,O=C(CCOc1cccc(F)c1)N1CCCC1Cn1cccn1 (centres undefined),-132.8%
12,CN1CCN(S(=O)(=O)NCC2COc3ccccc3C2)CC1 (centres undefined),-15.69%
13,NC(=O)C1CCC(NC(=O)COc2ccc(Cl)c(Cl)c2)CC1 (centres undefined),13.16%
14,O=C(CCn1ccccc1=O)N1CCCC(COc2ccc(F)cc2)C1 (centres undefined),-62.32%
15,COc1cccc(C(=O)N2CCCC2c2ncc3c(n2)CCN(C)C3)c1 (centres undefined),-46.26%
16,Cc1noc(C)c1CS(=O)(=O)CC(=O)N(C)Cc1cccc(F)c1,-32.62%
17,Cc1ccc(C(CNCc2cccnc2)N2CCOCC2)s1 (centres undefined),-2.804%
18,CC[C@@]1(O)CCN(c2ncc(Cl)cc2F)C[C@H]1O,-98.16%
19,Cc1nc(CN2CCCC(N(C)Cc3c(C)noc3C)C2)no1 (centres undefined),57.32%
20,Cc1ccccc1CN(CCN(C)C)Cc1ccc(S(C)(=O)=O)cc1,79.52%
21,Cc1nn(C)c(C)c1-c1ccnc(N(C)Cc2nc(C(C)C)no2)n1,65.96%
22,N[C@H]1CN(S(=O)(=O)c2cccnc2)C[C@@H]1C1CC1,-65.5%
